# Measurements reported in paper PMC4336329 (PLoS ONE, 2015).
# In all, about 310,000 compounds went through this assay and about 14,000 (4.5%) showed an effect of 50% or more. Effects have a minus sign here. The full list was thinned out, with strong results kept by preference.
# Molecular target: human ether-à-go-go-related gene (hERG) potassium channel (human, UniProt Q12809)
# Test: primary screen, population patch clamp on CHO cells stably expressing hERG; higher = less effect of the substance
# 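Further: peak tail current of the secondary pulse compared with the same well before compound.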
# human ether-à-go-go-related gene (hERG) potassium channel, sequence (Q12809 whole entry, looked up): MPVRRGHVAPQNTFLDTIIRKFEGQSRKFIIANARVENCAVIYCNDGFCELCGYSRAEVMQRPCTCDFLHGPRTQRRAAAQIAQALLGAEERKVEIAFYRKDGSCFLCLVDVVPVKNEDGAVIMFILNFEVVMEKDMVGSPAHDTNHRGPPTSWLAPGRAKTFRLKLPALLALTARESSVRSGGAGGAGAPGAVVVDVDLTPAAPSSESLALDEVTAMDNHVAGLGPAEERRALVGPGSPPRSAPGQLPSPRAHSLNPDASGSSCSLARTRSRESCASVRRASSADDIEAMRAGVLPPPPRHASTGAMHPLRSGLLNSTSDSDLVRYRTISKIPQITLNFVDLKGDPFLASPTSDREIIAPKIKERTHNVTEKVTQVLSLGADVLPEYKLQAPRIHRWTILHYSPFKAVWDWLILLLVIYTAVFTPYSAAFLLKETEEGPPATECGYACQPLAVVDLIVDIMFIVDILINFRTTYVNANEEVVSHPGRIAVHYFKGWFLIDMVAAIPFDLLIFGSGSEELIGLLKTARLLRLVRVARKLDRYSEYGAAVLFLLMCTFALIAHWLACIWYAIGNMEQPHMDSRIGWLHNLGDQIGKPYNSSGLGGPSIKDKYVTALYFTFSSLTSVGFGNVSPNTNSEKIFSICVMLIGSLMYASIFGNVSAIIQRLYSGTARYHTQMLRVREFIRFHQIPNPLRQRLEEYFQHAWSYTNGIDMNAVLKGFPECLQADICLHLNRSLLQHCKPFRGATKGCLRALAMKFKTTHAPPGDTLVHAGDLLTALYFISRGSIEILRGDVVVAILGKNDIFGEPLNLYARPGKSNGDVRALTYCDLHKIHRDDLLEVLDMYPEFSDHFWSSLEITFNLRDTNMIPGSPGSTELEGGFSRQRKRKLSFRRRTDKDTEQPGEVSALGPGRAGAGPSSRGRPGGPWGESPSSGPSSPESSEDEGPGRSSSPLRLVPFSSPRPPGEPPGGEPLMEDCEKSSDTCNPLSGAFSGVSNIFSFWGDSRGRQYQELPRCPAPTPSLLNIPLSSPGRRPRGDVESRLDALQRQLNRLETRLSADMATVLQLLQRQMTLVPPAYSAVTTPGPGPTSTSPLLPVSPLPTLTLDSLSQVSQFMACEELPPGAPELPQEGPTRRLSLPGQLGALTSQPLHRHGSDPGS
row,SMILES,"hERG current change (%, negative = inhibition) at 10uM [%]"
1,COc1ccc(OCCn2c(C)c(/C=N/n3cnnc3)c3ccccc32)cc1,-0.339
2,CC(/C=C1\SC(=S)N(CCC(=O)Nc2cccc(C(=O)O)c2)C1=O)=C\c1ccccc1,10.9
3,Cn1c(COc2ccc(C(=O)O)cc2)nc2ccccc21,14.7
4,Cc1ccc(-c2nnc(N)o2)cc1,9.43
5,Fc1ccc(C2C3=C(Nc4ncnn42)c2ccccc2OC3c2ccncc2)cc1 (stereo not drawn),-60.4
6,Cc1ccc(S(C)(=O)=NS(=O)(=O)c2cccc3nsnc23)cc1 (stereo not drawn),7.47
7,CCOc1ccc2nc(NC(=O)CSc3nc4cccnc4n3C)sc2c1,17.4
8,O=C(c1ccc2c3c(cccc13)CC2)C1CCCN(Cc2ccccn2)C1 (stereo not drawn),-42.5
9,CC(C)NCCCCOc1cccc(Br)c1.O=C(O)C(=O)O,-25.8
10,COc1ccc(N2CCN(C(=O)C(=O)c3c(C)n(C)c4ccccc34)CC2)cc1,10.4
11,Cc1ccccc1OCCC(=O)OCC(=O)Nc1cc(S(=O)(=O)N2CCOCC2)ccc1Cl,-27.8
12,O=C(Cc1ccc(Cl)cc1)N1CCN(C(=O)c2ccco2)CC1,-12.8
13,CC(=O)Nc1ccc(NC(=O)c2ccc([N+](=O)[O-])cc2Cl)cc1,6.15
14,CN(Cc1ccccc1)C(=O)C1CCN(S(=O)(=O)c2cc([N+](=O)[O-])ccc2Cl)CC1,-54.6
15,Cc1ccc(-c2nnc(Cc3ccc(Cl)cc3)o2)cc1,8.63
16,CCCn1c2c(c(O)c(C(=O)NC)c1=O)CCCC2,-6.66
17,CSc1ccc(CN2CCN(CCC(C)C)C(CCO)C2)cc1 (stereo not drawn),-63.3
18,Cc1cc([N+](=O)[O-])nn1CC(=O)Nc1c(C)n(C)n(-c2ccccc2)c1=O,18.4
19,Cc1ccc(N(CCC#N)C(=O)COC(=O)c2cc(C)oc2C)cc1,-15.3
20,O=C(Nc1ccc(Br)cc1)/C(=C/c1cccc([N+](=O)[O-])c1)NC(=O)C1CCCCC1,-16

row,SMILES,"hERG current change (%, negative = inhibition) at 10uM [%]"
1,O=C(C1CC(=O)N(c2ccc(F)cc2)C1)N1CCCCCC1 (stereo not drawn),-6.27
2,CC(C)Cc1ccc(CN2CCCC(NC(=O)Cn3cnnn3)C2)cc1 (stereo not drawn),-26.5
3,O=C(CCNc1cc(Cl)cc(Cl)c1)c1ccco1,-4.77
4,N#Cc1nc(Cc2ccccc2)oc1N1CCC(Cc2ccccc2)CC1,24.5
5,COc1ccc(C2Nc3ccccc3C(=O)N2NS(=O)(=O)c2ccccc2)cc1OC (stereo not drawn),13.5
6,O=C(CCc1nnc(C2CCCCC2)o1)N1CCN(Cc2ccccc2)CC1,5.53
7,FC(F)(F)c1cccc(CN2CCCCCC2)c1,2.33
8,Cc1ccccc1CCN1CCCC(CN(C)C(=O)c2ccc3ncccc3c2)C1 (stereo not drawn),-30.3
9,COc1ccc(NC(=S)NCCN2CCC(C)CC2)cc1,-46
10,COc1ccc(CSC2=NCCN2)cc1Cl.Cl,-18.2
11,CCN1C(=S)N[C@@H](c2cccs2)C(C(=O)OC)=C1C,4.42
12,CCOc1cccc(CN2CCN(c3cccc(C(F)(F)F)c3)CC2)c1O,-46.6
13,CC1Sc2ccc(S(=O)(=O)N3CCC(C(=O)N(C)Cc4ccco4)CC3)cc2NC1=O (stereo not drawn),-24.7
14,CCOC(=O)NNC(=S)Nc1c(C)n(C)n(-c2ccccc2)c1=O,4.89
15,O=C(NCc1ccc(Cl)s1)C1CCC(=O)N(CCc2ccccn2)C1 (stereo not drawn),-10.1
16,CN(Cc1ccccc1)C(=O)c1ccc(NC(=O)C2=CSCCO2)cc1,-0.926
17,CC(NCc1ccc([N+](=O)[O-])cc1)C1COc2ccccc2O1.O=C(O)C(=O)O (stereo not drawn),-66.2
18,Cc1csc(NC(=O)C2C3C=CC(C3)C2C(=O)O)n1 (stereo not drawn),-6.11
19,O=C(CCS(=O)(=O)c1ccc(Br)cc1)N1CCN(c2ccc(Cl)cc2)CC1,-9.11
20,Cc1ccc(-c2c[n+](CC(=O)Nc3ccc(C)cc3C)c3n2CCC3)cc1.[Cl-],-30.8

row,SMILES,"hERG current change (%, negative = inhibition) at 10uM [%]"
1,O=C(O)CCSc1nnc(-c2ccccc2)n1-c1ccccc1,-3.32
2,CC(OC(=O)c1ccc(NS(=O)(=O)c2cccs2)cc1)C(=O)N(C)C1CCCCC1 (stereo not drawn),-0.558
3,CC(C)c1ccc(OCC(=O)NC2=NCCS2)cc1,1.4
4,CCCCc1nc(N2CCNCC2)c(C#N)c2c1CSC(C)(C)C2,-64.7
5,COc1ccc(-n2cc(CNC(C)c3ccncn3)c(-c3cccc(F)c3)n2)cc1 (stereo not drawn),-59.4
6,CC(C)Cc1ccc(CN2CCCC(NC(=O)CCN3CCOCC3)C2)cc1 (stereo not drawn),-37.4
7,CC(=O)C1CCN(Cc2ccccc2)CC1,20.5
8,CCN(CC)S(=O)(=O)c1ccc2c(c1)CC(C(=O)N1CCCC1)N2C(C)=O (stereo not drawn),1.51
9,CCN(CC)CCNC(=S)Nc1ccc2nc3n(c(=O)c2c1)CCCCC3,0.152
10,CC(C)OC(=O)c1cc2c(ccn2-c2ccc(F)cc2)n1CC(=O)N1CCN(C(=O)c2ccco2)CC1,-69.2
11,COc1ccccc1NC(=O)COc1ccc(Br)cc1CNCCCN1CCOCC1.Cl,-58.6
12,N#Cc1ccc(CN2C(=O)NC3(CCCCCC3)C2=O)cc1,-32.2
13,O=C(c1cc(-c2ccc(Cl)cc2Cl)on1)N1CCN(C(=O)c2ccco2)CC1,-70.2
14,CCN(CC)CCNC(=O)c1sc2nc(-c3ccccc3)cn2c1C,-67.4
15,COc1cccc(NC(=O)CSc2nnc(-c3ccco3)c(-c3ccco3)n2)c1,-59.6
16,Cc1nn(C)c(C(=O)N/N=C/c2ccncc2)c1Cl,7.35
17,Cc1cccc(Nc2nc3c(c(=O)n(C)c(=O)n3C)n2CC(O)CO)c1 (stereo not drawn),-0.943
18,CCOc1cc(CN2CCCC(C(=O)c3cccc(C(F)(F)F)c3)C2)ccc1O (stereo not drawn),-61.2
19,CC(=O)N1CCN(C2=NC(=O)/C(=C/c3ccc(OS(=O)(=O)c4ccccc4)cc3)S2)CC1,-69.6
20,CN(C)c1ccc(CCc2ccc(N)cc2)cc1,19.9
